Measurements from PubChem BioAssay (Tox21).
Results filed as inconclusive are left out. Where a call stands in place of a potency, no number is given. A number with no mark means an inactive call. Calls of active or inactive are those of the source. Unless noted, calls follow the shape of the dose curve; as a rule, active = well fitted curve in the direction sought with a large enough effect in the repeat runs; inconclusive = weak or mixed curves; inactive = no such curve, though single readings can be large; an effect the other way counts as inactive or inconclusive.

Columns and labels:
[1] = qHTS assay to identify small molecule agonists of the RXR signaling pathway - cell viability counter screen (AID 1159529); also: nearly all actives have a fitted effect of over 50% in size; also: potency is read from the fitted curve at half-maximal effect; as to activity change, negative = cytotoxicity: series mostly up to about 77 µM
Procedure, shortened: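 CellTiter-Glo luminescence gave viability in the wells also read for beta-lactamase. Cells (RXR-alpha-UAS-bla HEK 293T, 2% charcoal-stripped FBS medium) had 5 hr plating, then 16 hr compound exposure at 37 C; tetraoctyl ammonium bromide served as positive control.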

[2] = qHTS assay to identify small molecule antagonists of the retinoid acid receptor (RAR) signaling pathway - cell viability counter screen (AID 1159551); also: nearly all actives have a fitted effect of over 35% in size
Procedure, shortened: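 In this counter screen, the RARE-luciferase line C3RL4 was exposed for 6 h at 37 C and 5% CO2 to compounds with retinol at 1 uM final. Cellular ATP, read by luminescence, served as the viability measure.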

[3] = qHTS assay to identify small molecule antagonists of the retinoic acid receptor (RAR) signaling pathway (AID 1159552; also: nearly all actives have a fitted effect of over 50% in size)
Procedure, shortened: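 Luminescent RARE reporter read-out in C3RL4 cells: 6 hr co-treatment at 37 C of test compounds with retinol at 1 uM final. Cells plated overnight beforehand; luciferase reagent incubated 30 min at room temperature before reading.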

[4] = qHTS assay to identify small molecule agonists of the retinoic acid receptor (RAR) signaling pathway (AID 1159553); also: potency is read from the fitted curve at half-maximal effect
Procedure, shortened: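 In this cell-based screen, 1,000 C3RL4 cells per well were cultured overnight, dosed with test chemicals in DMSO for 6 hr, and assessed for RARE luciferase luminescence.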

[5] = qHTS assay to identify small molecule antagonists of the estrogen related receptor (ERR) signaling pathway from Tox21 library - cell viability counter screen (AID 1224834); also: nearly all actives have a fitted effect of over 30% in size
Procedure, shortened: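 Counter screen run in ERR cells (2,000 cells/well): cells pre-incubated 6 h, then treated with compounds for 17.5 h at 37 C. Fluorescence was read 30 min after CellTiter-Fluor addition.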

[6] = target: Luciferin 4-monooxygenase (Photinus pyralis) (UniProt P08659); assay: qHTS assay to identify small molecule inhibitors of firefly luciferase (AID 1224835); also: nearly all actives have a fitted effect of over 25% in size; also: potency is read from the fitted curve at half-maximal effect; as to activity change, negative = inhibition: series mostly up to about 120 µM
Procedure, shortened: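 Biochemical qHTS: compounds run as interplate titrations against purified firefly enzyme, with D-luciferin and ATP each at its KM concentration. Light output recorded by CCD imaging.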

[7] = qHTS assay to identify small molecule agonists of the constitutive androstane receptor (CAR) signaling pathway - cell viability counter screen (AID 1224836); also: series mostly up to about 92 µM; nearly all actives have a fitted effect of over 45% in size
Procedure, shortened: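 Cell viability multiplexed with the CAR agonist screen: CellTiter-Fluor fluorescence after 23 hr at 37 C. HepG2-CYP2B6-hCAR cells got compounds at 15 concentrations with PK11195 at 0.75 uM final.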

[8] = qHTS assay to identify small molecule antagonists of the constitutive androstane receptor (CAR) signaling pathway - cell viability counter screen (AID 1224837); also: nearly all actives have a fitted effect of over 45% in size; also: potency is read from the fitted curve at half-maximal effect; as to activity change, negative = cytotoxicity: series mostly up to about 92 µM
Procedure, shortened: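 CITCO at 50 nM final was added alongside compounds (15 concentrations) to double-stable hCAR/CYP2B6-2.2kb HepG2 cells. Following 23 hr at 37 C, cell viability was quantified by CellTiter-Fluor fluorescence intensity.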

[9] = qHTS assay to identify small molecule antagonists of the estrogen related receptor signaling pathway with the pleiotropic PPARgamma coactivator (PGC) from Tox21 10K library - cell viability counter screen (AID 1224840; active = well fitted cell-killing curve with a large enough effect in the repeat runs, not every such curve was filed as active; also: nearly all actives have a fitted effect of over 40% in size)
Procedure, shortened: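 Readout: fluorescence intensity from CellTiter-Fluor after 30 min at 37 C/5% CO2. Preceded by 17.5 h treatment of PGC/ERR cells with DMSO-dissolved compounds, added 6 h post-seeding.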

[10] = target: Nuclear receptor subfamily 1 group I member 3 (Homo sapiens) (UniProt Q14994); assay: qHTS assay to identify small molecule antagonists of the constitutive androstane receptor (CAR) signaling pathway (AID 1224838); also: nearly all actives have a fitted effect of over 40% in size; also: potency is read from the fitted curve at half-maximal effect
Procedure, shortened: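 Inhibition of CITCO-driven (50 nM final) CYP2B6 reporter expression is measured in HepG2 cells stably carrying hCAR. Fifteen compound concentrations are applied for 24 h at 37 C, followed by luciferase luminescence.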

[11] = target: Nuclear receptor subfamily 1 group I member 3 (Homo sapiens) (UniProt Q14994); assay: qHTS assay to identify small molecule agonists of the constitutive androstane receptor (CAR) signaling pathway (AID 1224839); also: nearly all actives have a fitted effect of over 15% in size; also: potency is read from the fitted curve at half-maximal effect; as to activation: series mostly up to about 92 µM
Procedure, shortened: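 Luminescent ONE-Glo read-out after 24 hr, 37 C exposure of double-stable HepG2-CYP2B6-hCAR reporter cells to a 15-point compound series, in the presence of 0.75 uM PK11195 (final).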

[12] = qHTS assay to identify small molecule antagonists of the estrogen related receptor signaling pathway with the pleiotropic PPARgamma coactivator (PGC) from Tox21 10K library (AID 1224841; call rule not given here; also: actives are mostly falling curves and most rising ones were filed inactive; nearly all actives have a fitted effect of over 50% in size; also: potency is read from the fitted curve at half-maximal effect; as to activity, negative = inhibition: series mostly up to about 92 µM)
Procedure, shortened: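 One-Glo luminescence, measured after half an hour at room temperature, quantified reporter output of PGC/ERR cells. These had been plated at 2,000 per well, incubated 6 h, dosed with compounds in DMSO, then kept 18 h at 37 C.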

[13] = qHTS assay to identify small molecule agonists of the estrogen related receptor signaling pathway with the pleiotropic PPARgamma coactivator (PGC) from Tox21 10K library (AID 1224842); also: nearly all actives have a fitted effect of over 15% in size; also: potency is read from the fitted curve at half-maximal effect
Procedure, shortened: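 PGC/ERR reporter cell line, 2,000 cells per well, incubated 6 h at 37 C before 23 nL compound in DMSO was added. After 18 h at 37 C, One-Glo luminescence read following 30 min at room temperature.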

Nuclear receptor subfamily 1 group I member 3 (Homo sapiens), sequence (Q14994 whole entry, looked up): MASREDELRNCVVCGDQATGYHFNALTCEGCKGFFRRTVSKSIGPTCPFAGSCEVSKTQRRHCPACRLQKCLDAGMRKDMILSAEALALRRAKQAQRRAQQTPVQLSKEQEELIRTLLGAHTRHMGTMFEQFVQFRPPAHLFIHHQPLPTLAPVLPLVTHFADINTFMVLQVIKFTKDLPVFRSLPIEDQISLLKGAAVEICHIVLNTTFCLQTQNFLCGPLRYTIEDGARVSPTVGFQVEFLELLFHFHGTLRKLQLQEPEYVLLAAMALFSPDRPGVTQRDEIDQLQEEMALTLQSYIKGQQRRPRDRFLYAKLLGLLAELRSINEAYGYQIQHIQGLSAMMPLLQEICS
Luciferin 4-monooxygenase (Photinus pyralis), sequence (P08659 whole entry, looked up): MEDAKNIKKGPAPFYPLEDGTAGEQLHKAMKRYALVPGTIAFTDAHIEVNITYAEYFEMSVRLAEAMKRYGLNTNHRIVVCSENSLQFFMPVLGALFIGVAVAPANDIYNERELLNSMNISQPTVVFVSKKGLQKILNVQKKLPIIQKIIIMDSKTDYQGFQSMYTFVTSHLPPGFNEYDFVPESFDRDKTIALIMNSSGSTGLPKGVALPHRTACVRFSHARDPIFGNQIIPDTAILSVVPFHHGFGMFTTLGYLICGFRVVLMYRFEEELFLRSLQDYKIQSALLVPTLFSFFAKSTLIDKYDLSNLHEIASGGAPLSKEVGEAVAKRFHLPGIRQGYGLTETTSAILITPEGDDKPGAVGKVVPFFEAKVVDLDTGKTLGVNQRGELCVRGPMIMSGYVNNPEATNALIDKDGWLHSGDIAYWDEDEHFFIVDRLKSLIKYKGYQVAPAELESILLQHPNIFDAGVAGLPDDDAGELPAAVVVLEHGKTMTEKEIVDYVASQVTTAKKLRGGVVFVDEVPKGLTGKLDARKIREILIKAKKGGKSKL

COc1ccc(S(=O)(=O)Nc2nnc(CC(C)C)s2)cc1
Potency [1]: inactive
outcome [2]: inactive
Potency [3]: inactive
Potency [4]: inactive
Potency [5]: inactive
Potency [6]: inactive
Potency [7]: inactive
Potency [8]: inactive
Potency [9]: inactive

CCN(O)CC
Potency [1]: inactive
outcome [2]: inactive
Potency [3]: inactive
Potency [4]: inactive
Potency [6]: inactive
Potency [7]: inactive
Potency [8]: inactive
Potency [10]: inactive
Potency [11]: inactive
Potency [9]: inactive

Oc1ccccc1F
Potency [1]: inactive
outcome [2]: inactive
Potency [3]: inactive
Potency [4]: inactive
Potency [5]: inactive
Potency [6]: inactive
Potency [7]: inactive
Potency [8]: inactive
Potency [9]: inactive

O=C(O)C(=O)Cc1c[nH]c2ccccc12
Potency [1]: inactive
outcome [2]: inactive
Potency [3]: inactive
Potency [4]: 34.4 µM (active)
Potency [5]: inactive
Potency [7]: inactive
Potency [8]: inactive
Potency [10]: inactive
Potency [11]: 30.6 µM (active)
Potency [9]: inactive

CC(C)=CCCC(C)CCOC=O (stereo unspecified)
Potency [1]: inactive
outcome [2]: inactive
Potency [3]: inactive
Potency [5]: inactive
Potency [6]: inactive
Potency [7]: inactive
Potency [8]: inactive
Potency [10]: inactive
Potency [9]: inactive

CC1=C2[C@H](/C=C(\C)C(=O)O)CC[C@@H](C)[C@H]2CC1
Potency [1]: 45.3 µM (active)
outcome [2]: inactive
Potency [3]: inactive
Potency [5]: inactive
Potency [6]: inactive
Potency [7]: inactive
Potency [8]: inactive
Potency [10]: inactive
Potency [9]: inactive
Potency [12]: inactive

CCCCCCCCc1ccc(S(=O)(=O)O)cc1
Potency [1]: 24.3 µM (active)
Potency [3]: inactive
Potency [4]: inactive
Potency [5]: inactive
Potency [7]: inactive
Potency [8]: inactive
Potency [10]: inactive
Potency [11]: inactive
Potency [9]: inactive

C[C@]12C(=O)OC(=O)[C@H]1[C@H]1C=C[C@@H]2C1
outcome [2]: inactive
Potency [3]: inactive
Potency [5]: inactive
Potency [6]: inactive
Potency [7]: inactive
Potency [8]: inactive
Potency [10]: inactive
Potency [11]: inactive
Potency [9]: inactive
Potency [12]: inactive
Potency [13]: inactive

CCCC1CCC(=O)O1 (stereo unspecified)
Potency [1]: inactive
Potency [5]: inactive
Potency [6]: inactive
Potency [7]: inactive
Potency [8]: inactive
Potency [10]: inactive
Potency [11]: inactive
Potency [9]: inactive

Clc1cccc(-c2cc(Cl)cc(Cl)c2)c1
outcome [2]: inactive
Potency [3]: inactive
Potency [4]: inactive
Potency [5]: inactive
Potency [6]: inactive
Potency [7]: inactive
Potency [8]: inactive
Potency [10]: inactive
Potency [9]: inactive
Potency [12]: inactive

Cc1nc(-c2ccccn2)ncc1C(=O)Nn1cc(C)c2cc(F)ccc21
outcome [2]: inactive
Potency [3]: inactive
Potency [5]: inactive
Potency [6]: inactive
Potency [8]: 24.3 µM (active)
Potency [10]: 13.7 µM (active)
Potency [11]: inactive
Potency [12]: 38.6 µM (active)

Cc1ccc(C=O)s1
outcome [2]: inactive
Potency [3]: inactive
Potency [5]: inactive
Potency [6]: inactive
Potency [7]: inactive
Potency [8]: inactive
Potency [10]: inactive
Potency [11]: inactive
Potency [9]: inactive
Potency [12]: inactive
Potency [13]: inactive

CCCOc1ccc2c(c1)CC[C@@H]1[C@@H]2CC[C@]2(C)C(OC)CC[C@@H]12 (stereo partly specified)
outcome [2]: inactive
Potency [3]: inactive
Potency [4]: inactive
Potency [6]: inactive
Potency [7]: inactive
Potency [8]: inactive
Potency [10]: inactive
Potency [9]: inactive
Potency [12]: inactive
Potency [13]: inactive

O=c1[nH]cnc2c1ncn2[C@@H]1O[C@H](CO)[C@@H](O)[C@H]1O
Potency [1]: inactive
Potency [5]: inactive
Potency [6]: inactive
Potency [7]: inactive
Potency [8]: inactive
Potency [10]: inactive
Potency [11]: inactive
Potency [9]: inactive
Potency [12]: inactive

CN1CCN(C2=Nc3cc(F)ccc3Cc3ccccc32)CC1
outcome [2]: inactive
Potency [3]: inactive
Potency [4]: inactive
Potency [5]: inactive
Potency [6]: inactive
Potency [7]: inactive
Potency [8]: inactive
Potency [10]: inactive
Potency [11]: inactive
Potency [9]: inactive
Potency [12]: inactive
Potency [13]: inactive

COc1ccc2nc(NC(=O)Nc3ccccc3)sc2c1
Potency [6]: 0.389 µM (active)
Potency [7]: inactive
Potency [8]: inactive
Potency [10]: inactive
Potency [9]: inactive

CN(C)C(=O)NC1(c2ccccc2)CCN(CCC[C@]2(c3ccc(Cl)c(Cl)c3)CCCN(C(=O)c3ccccc3)C2)CC1
activity change, negative = cytotoxicity [2]: -1.37% [at 19 µM]
activity change, negative = inhibition [6]: -2.4% [at 23.6 µM]
viability change, negative = cytotoxic [7]: -28.7% [at 19 µM]
activity, negative = inhibition [10]: -20.2% [at 19 µM]
activation [11]: -6.21% [at 19 µM]

COc1cc2c(cc1N)oc1ccccc12
outcome [2]: inactive
Potency [3]: inactive
Potency [4]: 12.5 µM (active)
Potency [5]: inactive
Potency [6]: 36.3 µM (active)
Potency [7]: inactive
Potency [8]: inactive
Potency [10]: inactive
Potency [11]: 31.3 µM (active)
Potency [9]: inactive
Potency [12]: inactive

O=C(O)[C@@H](O)[C@H](O)[C@H](O)[C@@H](O)C(=O)O
outcome [2]: inactive
Potency [5]: inactive
Potency [6]: inactive
Potency [7]: inactive
Potency [8]: inactive
Potency [9]: inactive
Potency [12]: inactive
Potency [13]: inactive

CCCCCCOc1ccc(N)cc1
outcome [2]: inactive
Potency [3]: inactive
Potency [4]: 10.9 µM (active)
Potency [6]: 31.7 µM (active)
Potency [7]: inactive
Potency [8]: inactive
Potency [10]: inactive
Potency [11]: 27.3 µM (active)
Potency [9]: inactive
Potency [12]: inactive
Potency [13]: 12.2 µM (active)

CCCCCCCCCCCCOCCOS(=O)(=O)O
Potency [1]: 19.5 µM (active)
Potency [3]: inactive
Potency [4]: inactive
Potency [7]: inactive
Potency [8]: inactive
Potency [10]: inactive
Potency [11]: inactive
Potency [9]: inactive
Potency [12]: inactive

CCCCCCCCCC#N
outcome [2]: inactive
Potency [5]: inactive
Potency [6]: inactive
Potency [7]: inactive
Potency [8]: inactive
Potency [10]: inactive
Potency [11]: inactive
Potency [9]: inactive
Potency [12]: inactive

COC(=O)/C=C(/C)N
Potency [1]: inactive
Potency [3]: inactive
Potency [4]: inactive
Potency [6]: inactive
Potency [7]: inactive
Potency [8]: inactive
Potency [10]: inactive
Potency [11]: inactive
Potency [9]: inactive
Potency [12]: inactive
Potency [13]: inactive

CCCCCCCCCC/C=C/C#N
Potency [1]: inactive
Potency [3]: inactive
Potency [4]: inactive
Potency [5]: inactive
Potency [6]: inactive
Potency [7]: inactive
Potency [8]: inactive
Potency [10]: inactive
Potency [11]: inactive
Potency [9]: inactive
Potency [12]: inactive

CCC(=O)c1ccc2c(c1)N(CCCN(C)C)c1ccccc1S2
Potency [4]: inactive
Potency [6]: inactive
Potency [7]: inactive
Potency [8]: inactive
Potency [10]: inactive
Potency [11]: inactive
